# Laboratory results from PubChem BioAssay (NCI).
# The panel holds about 79,000 compounds, 15% with a hit somewhere; the sample as a whole holds those more often. A number with no mark means an inactive call. Activity calls are given as the source filed them. No stated cut-off is given here; in the data, active means growth inhibition above about 70%; inactive means the rest.
# Columns and labels:
# [1] = NCI Yeast Anticancer Drug Screen. Data for the rad50 strain (AID 155);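 further: 0% = growth of vehicle-only cultures of the same strain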; conditions: S. cerevisiae rad50 strain growth inhibition, active compounds read high
# Procedure, shortened: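 Cells are treated with compound, grown, and their growth is then scored against vehicle-only cultures of the same repair-deficient yeast strain.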
# [2] = NCI Yeast Anticancer Drug Screen. Data for the mec2-1 strain (AID 157); conditions: S. cerevisiae mec2-1 strain, active compounds read high
# Procedure, shortened: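 Compounds were applied to mec2-1 yeast cells. Their growth was then compared with that of vehicle-treated cultures to give growth inhibition.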
# [3] = NCI Yeast Anticancer Drug Screen. Data for the sgs1 mgt1 strain (AID 161);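 further: 0% = growth of cultures given vehicle only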; conditions: S. cerevisiae sgs1 mgt1 strain, active compounds read high
# Procedure, shortened: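 Growth of a repair-deficient yeast mutant was monitored after compound treatment and expressed as inhibition relative to vehicle-treated cultures.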
# [4] = NCI Yeast Anticancer Drug Screen. Data for the cln2 rad14 strain (AID 165);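 further: 0% = growth equal to vehicle treated cultures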; conditions: S. cerevisiae cln2 rad14 strain, active compounds read high
# Procedure, shortened: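 Strain: cln2 rad14 yeast, altered in cell cycle control and DNA damage repair. Read-out: growth inhibition vs vehicle.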
# [5] = NCI Yeast Anticancer Drug Screen. Data for the bub3 strain (AID 167); conditions: S. cerevisiae bub3 mutant strain, active compounds read high
# Procedure, shortened: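 Part of a panel of yeast mutants defective in DNA damage repair or cell cycle regulation. Each strain is grown with compound, and inhibition is calculated relative to solvent-treated cultures.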
# [6] = NCI Yeast Anticancer Drug Screen. Data for the mlh1 rad18 strain (AID 175); conditions: S. cerevisiae mlh1 rad18 strain growth inhibition, active compounds read high
# Procedure, shortened: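 A repair-deficient yeast strain is exposed to test compound, and growth is scored relative to vehicle-treated controls.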
# [7] = at 5.0 µM (retest, dose inferred, filed as 0.5)
# [8] = at 50.0 µM (retest, dose inferred, filed as 5.0)
Compound,"growth inhibition [1, 7]","growth inhibition [1, 8]",growth inhibition ([1]; at 50.0 µM),"growth inhibition [2, 7]","growth inhibition [2, 8]",growth inhibition ([2]; at 50.0 µM),"growth inhibition [3, 7]","growth inhibition [3, 8]",growth inhibition ([3]; at 50.0 µM),"growth inhibition [4, 7]","growth inhibition [4, 8]",growth inhibition ([4]; at 50.0 µM),"growth inhibition [5, 7]","growth inhibition [5, 8]",growth inhibition ([5]; at 50.0 µM),"growth inhibition [6, 7]","growth inhibition [6, 8]",growth inhibition ([6]; at 50.0 µM)
Cc1cn(C2OC(CO)C(O)C(O)C2N)c(=O)[nH]c1=O (centres undefined),0%,-2%,86.5% (active),3%,10%,70.3% (active),1%,8%,56.5%,-4%,0%,61.6%,-8%,-13%,93.9% (active),-4%,-3%,92.5% (active)
CCCNCC/C=C/[Si](C)(C)C,-17%,99% (active),98.7% (active),-9%,99% (active),96.5% (active),-3%,99% (active),97.6% (active),4%,99% (active),98.5% (active),-2%,99% (active),98.8% (active),10%,99% (active),98.8% (active)
Oc1c(Cl)cc(C(c2cc(Cl)c(O)c(Cl)c2)C(Cl)(Cl)Cl)cc1Cl,94% (active),98% (active),98.8% (active),95% (active),99% (active),99.1% (active),81% (active),99% (active),99.3% (active),99% (active),98% (active),98.5% (active),96% (active),99% (active),98.8% (active),92% (active),98% (active),98.6% (active)
O=C1c2ccccc2C(=O)c2cc(O)ccc21,34%,91% (active),84.8% (active),-13%,77% (active),56.1%,2%,82% (active),69%,11%,54%,64.4%,44%,84% (active),80.3% (active),15%,87% (active),85% (active)
CN(C)c1cc[c]([Sn]([c]2ccc(N(C)C)cc2)([c]2ccc(N(C)C)cc2)[c]2ccc(N(C)C)cc2)cc1,0%,0%,72.5% (active),4%,4%,34.1%,-9%,-9%,37%,-12%,-12%,34.4%,-12%,-12%,49.4%,-18%,-18%,78.8% (active)
ClC(Cl)(Cl)C(NCCN1CCOCC1)c1ccccc1 (centres undefined),99% (active),88% (active),80% (active),100% (active),99% (active),61.7%,100% (active),98% (active),84.5% (active),66%,55%,78.8% (active),98% (active),97% (active),66.3%,99% (active),98% (active),78.7% (active)
O=C1OS(=O)(=O)c2cc3c(cc21)C1C(C2C3C3(Cl)C(Cl)=C(Cl)C2(Cl)C3(Cl)Cl)C2(Cl)C(Cl)=C(Cl)C1(Cl)C2(Cl)Cl (centres undefined),-18%,58%,83.9% (active),48%,72% (active),71.8% (active),55%,80% (active),86.6% (active),8%,77% (active),60.9%,3%,81% (active),74% (active),63%,91% (active),73.8% (active)
Oc1c(Cl)cc(Cl)c(Cc2c(Cl)cc(Cl)c(O)c2Cl)c1Cl,98% (active),97% (active),65.8%,98% (active),98% (active),3.5%,98% (active),99% (active),-10.2%,98% (active),97% (active),19.5%,97% (active),97% (active),-3.05%,99% (active),96% (active),46.6%
C=CCOC(=O)C#CCCCC,-3%,1%,-5.25%,3%,2%,19.6%,-2%,2%,15.7%,-5%,5%,87.8% (active),-1%,11%,-12.8%,-1%,6%,-12.3%
CCOC(=O)CCC(=O)Oc1ccc2c(c1OC(=O)CCC(=O)OCC)C(=O)c1ccccc1C2=O,25%,97% (active),87.5% (active),11%,97% (active),78.8% (active),50%,98% (active),83% (active),13%,97% (active),66%,8%,96% (active),60.5%,22%,97% (active),95% (active)
O=C(CBr)C1(Br)CCN(Cc2ccccc2)CC1,19%,99% (active),99.3% (active),17%,99% (active),99.8% (active),22%,99% (active),99.6% (active),8%,99% (active),97.6% (active),6%,99% (active),99.5% (active),30%,99% (active),99.6% (active)
CCCCN(CCCC)CCC(O)c1cc2c(c3ccccc13)CCCC2 (centres undefined),1%,99% (active),99.4% (active),5%,100% (active),99.2% (active),10%,100% (active),99.7% (active),0%,98% (active),67.1%,10%,99% (active),97.8% (active),9%,99% (active),99.5% (active)
CC12OC1C(=O)c1ccccc1C2=O (centres undefined),4%,85% (active),88.5% (active),15%,93% (active),92.1% (active),9%,87% (active),89.9% (active),19%,65%,57.6%,9%,96% (active),90.9% (active),-2%,95% (active),81.6% (active)
CCC[N+]1=C(/C=C/c2cc(C)c3cccnc3c2O)C(C)(C)c2ccccc21,12%,94% (active),93.7% (active),27%,95% (active),90.3% (active),7%,93% (active),86.5% (active),-7%,90% (active),81.8% (active),4%,93% (active),92% (active),19%,93% (active),93% (active)
Nc1ccc(S(=O)(=O)C23CC4CC(CC(C4)C2)C3)cc1,-2%,96% (active),97.9% (active),-16%,98% (active),98.8% (active),-3%,98% (active),97.7% (active),1%,93% (active),93.5% (active),64%,98% (active),95.8% (active),13%,98% (active),97.5% (active)
COc1ccc(C(=O)O)c(-c2c(C(=O)O)ccc(OC)c2OC(C)=O)c1,3%,1%,16.5%,-5%,9%,3.05%,-18%,7%,-3.85%,2%,-2%,63.7%,0%,-5%,73% (active),14%,13%,54.6%
CC(=O)OC(OC(C)=O)c1ccc([N+](=O)[O-])s1,-77%,100% (active),99.4% (active),-18%,100% (active),99.4% (active),10%,100% (active),99.5% (active),1%,99% (active),99.1% (active),-7%,100% (active),99.5% (active),19%,100% (active),99.5% (active)
CN(C)/C=C(\C(=O)c1ccccc1)n1nc(-c2ccccc2)cc1-c1ccccc1,15%,45%,72.5% (active),-4%,20%,73.7% (active),11%,48%,83.3% (active),22%,50%,70.2% (active),-3%,38%,74% (active),16%,54%,81.3% (active)
